# Data reported in the supplement of paper PMC8728848.
# Shown is part of a subset that was picked to be rich in the strongest signals.
# Columns and labels:
# Test in all cases: glycan array binding signal (z-score within array); higher = stronger binding
# [1] = tested on: Neu5Ac(a2-3)[Neu5Ac(a2-6)]GalNAc; conditions: glycan notation: IUPAC condensed, linker removed
# Procedure, shortened: (§1)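 The binding signal is a Z-score computed within each array and averaged over linkers. Arrays of the same protein sequence at different concentrations or buffers were also averaged together. Data originate from 3228 arrays in the Consortium for Functional Glycomics database, kept only where the protein sequence was available.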
# [2] = tested on: Neu5Ac(a2-6)Gal(b1-4)GlcNAc(b1-2)Man(a1-3)[Gal(b1-4)GlcNAc(b1-2)Man(a1-6)]Man(b1-4)GlcNAc(b1-4)GlcNAc; conditions: glycan notation: IUPAC condensed, linker removed
# Procedure, shortened: as §1
# [3] = tested on: Neu5Ac(a2-3)Gal6S(b1-4)[Fuc(a1-3)]GlcNAc; conditions: glycan notation: IUPAC condensed, linker removed
# Procedure, shortened: as §1
# Neu5Ac(a2-3)GalNAc = conditions: glycan notation: IUPAC condensed, linker removed
# Procedure, shortened: as §1
# [4] = tested on: Neu5Ac(a2-3)GalNAc(b1-4)GlcNAc; conditions: glycan notation: IUPAC condensed, linker removed
# Procedure, shortened: as §1
# [5] = tested on: Neu5Ac(a2-6)Gal(b1-3)GlcNAc(b1-3)[Gal(b1-4)GlcNAc(b1-6)]Gal(b1-4)Glc; conditions: glycan notation: IUPAC condensed, linker removed; mutation: R125K
# Procedure, shortened: as §1
# Neu5Ac(a2-3)Gal = conditions: glycan notation: IUPAC condensed, linker removed
# Procedure, shortened: as §1
# [6] = tested on: Neu5Ac(a2-3)[GalNAc(b1-4)]Gal(b1-4)Glc; conditions: glycan notation: IUPAC condensed, linker removed
# Procedure, shortened: as §1
# [7] = tested on: Neu5Ac(a2-3)[GalNAc(b1-4)]Gal(b1-4)GlcNAc; conditions: glycan notation: IUPAC condensed, linker removed
# Procedure, shortened: as §1
# [8] = tested on: Neu5Ac(a2-3)[GalNAc(b1-4)]Gal(b1-4)GlcNAc(b1-3)GalNAc; conditions: glycan notation: IUPAC condensed, linker removed
# Procedure, shortened: as §1
# C3b (Homo sapiens), P01024, sequence (P01024 23-667): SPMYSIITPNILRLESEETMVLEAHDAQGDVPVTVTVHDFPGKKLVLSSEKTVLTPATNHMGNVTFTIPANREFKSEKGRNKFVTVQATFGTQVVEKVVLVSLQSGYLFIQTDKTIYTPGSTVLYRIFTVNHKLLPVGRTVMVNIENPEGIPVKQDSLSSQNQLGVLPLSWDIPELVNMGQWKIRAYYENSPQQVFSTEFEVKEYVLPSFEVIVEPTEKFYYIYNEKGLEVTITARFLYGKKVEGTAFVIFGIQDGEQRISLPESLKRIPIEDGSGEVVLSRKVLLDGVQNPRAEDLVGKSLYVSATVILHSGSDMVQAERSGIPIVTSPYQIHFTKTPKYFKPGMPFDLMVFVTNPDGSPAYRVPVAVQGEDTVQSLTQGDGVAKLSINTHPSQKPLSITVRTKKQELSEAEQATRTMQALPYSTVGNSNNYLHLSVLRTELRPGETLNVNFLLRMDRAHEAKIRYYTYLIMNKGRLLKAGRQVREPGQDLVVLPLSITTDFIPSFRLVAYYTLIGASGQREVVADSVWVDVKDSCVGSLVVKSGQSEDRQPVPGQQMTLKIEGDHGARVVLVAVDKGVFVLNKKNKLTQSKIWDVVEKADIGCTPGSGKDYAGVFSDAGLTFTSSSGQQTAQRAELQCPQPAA
# CHI3L1 (Homo sapiens), P36222, sequence (P36222 whole entry): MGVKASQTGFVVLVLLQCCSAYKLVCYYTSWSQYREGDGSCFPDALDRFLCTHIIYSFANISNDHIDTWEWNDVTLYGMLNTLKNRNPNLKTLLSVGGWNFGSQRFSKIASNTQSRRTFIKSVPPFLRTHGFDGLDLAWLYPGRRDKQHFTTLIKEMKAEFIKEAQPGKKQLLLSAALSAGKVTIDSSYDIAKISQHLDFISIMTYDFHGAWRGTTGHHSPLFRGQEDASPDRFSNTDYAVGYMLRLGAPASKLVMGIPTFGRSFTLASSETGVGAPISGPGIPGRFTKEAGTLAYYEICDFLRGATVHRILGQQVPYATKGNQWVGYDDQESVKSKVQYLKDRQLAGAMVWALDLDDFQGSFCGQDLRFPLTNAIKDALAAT
# 6RG (Lolium perenne), sequence (chain, as listed by the source): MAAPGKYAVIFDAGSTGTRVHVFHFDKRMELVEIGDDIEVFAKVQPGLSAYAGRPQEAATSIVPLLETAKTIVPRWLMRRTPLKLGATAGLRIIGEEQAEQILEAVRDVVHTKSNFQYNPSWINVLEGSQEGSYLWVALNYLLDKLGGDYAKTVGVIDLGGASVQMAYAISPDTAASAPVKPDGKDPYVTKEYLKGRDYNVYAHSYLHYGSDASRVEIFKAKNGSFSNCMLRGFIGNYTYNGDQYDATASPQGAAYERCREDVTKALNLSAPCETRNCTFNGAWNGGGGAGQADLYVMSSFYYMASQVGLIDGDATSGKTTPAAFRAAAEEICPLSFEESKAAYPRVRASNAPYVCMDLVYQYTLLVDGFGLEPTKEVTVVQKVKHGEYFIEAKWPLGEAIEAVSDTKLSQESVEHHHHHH
# wLAT-1A (Homo sapiens), Q01650, sequence (Q01650 whole entry): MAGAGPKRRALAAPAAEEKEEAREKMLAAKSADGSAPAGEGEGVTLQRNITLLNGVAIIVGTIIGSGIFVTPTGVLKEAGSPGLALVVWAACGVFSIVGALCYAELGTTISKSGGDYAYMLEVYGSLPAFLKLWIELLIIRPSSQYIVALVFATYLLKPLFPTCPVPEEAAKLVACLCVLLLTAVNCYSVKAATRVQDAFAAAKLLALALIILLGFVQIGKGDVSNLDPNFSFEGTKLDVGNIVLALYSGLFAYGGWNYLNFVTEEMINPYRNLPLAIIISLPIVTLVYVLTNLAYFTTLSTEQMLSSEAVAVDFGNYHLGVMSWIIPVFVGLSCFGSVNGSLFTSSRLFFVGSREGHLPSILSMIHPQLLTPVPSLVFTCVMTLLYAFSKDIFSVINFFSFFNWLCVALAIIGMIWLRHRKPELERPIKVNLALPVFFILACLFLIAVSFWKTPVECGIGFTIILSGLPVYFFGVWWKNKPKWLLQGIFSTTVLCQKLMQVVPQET
# PILRb (Mus musculus), Q2YSF2, sequence (Q2YSF2 entry or part of it): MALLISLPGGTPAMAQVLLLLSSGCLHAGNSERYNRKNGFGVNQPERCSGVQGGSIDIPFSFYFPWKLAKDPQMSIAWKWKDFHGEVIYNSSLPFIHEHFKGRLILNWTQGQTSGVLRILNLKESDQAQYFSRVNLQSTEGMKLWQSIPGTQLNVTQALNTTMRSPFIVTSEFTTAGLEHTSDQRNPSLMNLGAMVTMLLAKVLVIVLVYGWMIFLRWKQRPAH
# Neurocan (Homo sapiens), O14594, sequence (O14594 other isoform, or with tags, fused parts or gaps): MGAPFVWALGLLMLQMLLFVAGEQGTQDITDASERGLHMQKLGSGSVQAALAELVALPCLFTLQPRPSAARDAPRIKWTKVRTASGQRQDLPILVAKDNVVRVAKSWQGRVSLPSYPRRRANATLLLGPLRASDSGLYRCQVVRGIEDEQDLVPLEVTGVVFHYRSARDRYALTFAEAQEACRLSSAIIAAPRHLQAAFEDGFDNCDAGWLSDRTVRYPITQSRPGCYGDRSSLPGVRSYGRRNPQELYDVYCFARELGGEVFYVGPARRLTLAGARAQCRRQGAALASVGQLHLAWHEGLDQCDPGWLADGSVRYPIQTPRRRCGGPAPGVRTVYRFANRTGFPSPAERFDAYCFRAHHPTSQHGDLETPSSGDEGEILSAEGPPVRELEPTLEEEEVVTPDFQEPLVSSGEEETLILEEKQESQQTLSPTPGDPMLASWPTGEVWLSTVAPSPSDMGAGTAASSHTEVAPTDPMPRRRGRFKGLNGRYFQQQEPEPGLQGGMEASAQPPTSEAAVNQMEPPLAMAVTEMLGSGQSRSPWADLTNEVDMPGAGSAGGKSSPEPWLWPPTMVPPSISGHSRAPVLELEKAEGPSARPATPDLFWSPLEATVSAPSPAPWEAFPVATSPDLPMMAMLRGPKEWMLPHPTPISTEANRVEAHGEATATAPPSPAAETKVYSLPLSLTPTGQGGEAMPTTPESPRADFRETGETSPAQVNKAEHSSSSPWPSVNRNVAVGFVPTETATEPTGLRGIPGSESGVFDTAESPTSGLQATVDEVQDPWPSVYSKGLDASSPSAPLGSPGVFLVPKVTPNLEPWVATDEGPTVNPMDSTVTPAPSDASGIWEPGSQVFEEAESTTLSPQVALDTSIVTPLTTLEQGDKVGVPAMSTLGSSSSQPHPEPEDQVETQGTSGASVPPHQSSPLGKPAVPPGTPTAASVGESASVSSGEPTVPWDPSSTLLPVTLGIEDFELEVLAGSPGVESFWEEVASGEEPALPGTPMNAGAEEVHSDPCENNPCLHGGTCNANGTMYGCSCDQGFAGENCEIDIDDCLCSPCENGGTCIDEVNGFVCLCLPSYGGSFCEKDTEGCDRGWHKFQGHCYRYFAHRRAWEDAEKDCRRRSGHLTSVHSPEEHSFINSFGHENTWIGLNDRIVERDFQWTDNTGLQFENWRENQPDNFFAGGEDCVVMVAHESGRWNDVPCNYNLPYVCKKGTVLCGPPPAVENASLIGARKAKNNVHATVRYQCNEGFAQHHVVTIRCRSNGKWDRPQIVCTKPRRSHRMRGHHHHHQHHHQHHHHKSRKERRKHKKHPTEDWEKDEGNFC
# Regenerating Gene IV (Homo sapiens), Q9BYZ8, sequence (Q9BYZ8 whole entry, looked up): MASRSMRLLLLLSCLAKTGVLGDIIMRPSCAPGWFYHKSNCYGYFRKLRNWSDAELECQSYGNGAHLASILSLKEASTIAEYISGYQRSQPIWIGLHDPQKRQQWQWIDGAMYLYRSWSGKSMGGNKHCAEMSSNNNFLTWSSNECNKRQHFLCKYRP
# 6RG (Lolium perenne), B9U140, sequence (B9U140 entry or part of it): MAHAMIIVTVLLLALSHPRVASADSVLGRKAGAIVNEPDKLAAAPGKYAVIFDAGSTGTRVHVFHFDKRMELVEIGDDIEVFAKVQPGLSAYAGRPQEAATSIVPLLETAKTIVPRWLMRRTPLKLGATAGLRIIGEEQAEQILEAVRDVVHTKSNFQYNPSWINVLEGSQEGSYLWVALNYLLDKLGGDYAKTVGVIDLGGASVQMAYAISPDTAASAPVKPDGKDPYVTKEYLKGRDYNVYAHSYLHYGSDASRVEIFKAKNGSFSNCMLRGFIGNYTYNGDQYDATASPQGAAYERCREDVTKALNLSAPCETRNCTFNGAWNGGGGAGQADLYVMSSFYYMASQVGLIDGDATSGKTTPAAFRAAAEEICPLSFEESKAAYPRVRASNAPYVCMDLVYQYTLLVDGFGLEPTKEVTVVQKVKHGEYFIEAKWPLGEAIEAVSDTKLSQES
substance,measurement,setting,value
"wLAT-1A (Homo sapiens), Q01650",glycan array binding signal (z-score),[1],0.503
same,glycan array binding signal (z-score),[2],-0.898
"CHI3L1 (Homo sapiens), P36222",glycan array binding signal (z-score),[3],-0.117
same,glycan array binding signal (z-score),Neu5Ac(a2-3)GalNAc,-0.131
"Siglec-8 (Homo sapiens), Q9NYZ4",glycan array binding signal (z-score),[3],15
same,glycan array binding signal (z-score),[4],-0.069
same,glycan array binding signal (z-score),[5],-0.472
6RG (Lolium perenne),glycan array binding signal (z-score),Neu5Ac(a2-3)Gal,-0.339
same,glycan array binding signal (z-score),[1],-0.349
"Regenerating Gene IV (Homo sapiens), Q9BYZ8",glycan array binding signal (z-score),[6],0.356
"PILRb (Mus musculus), Q2YSF2",glycan array binding signal (z-score),[7],-0.329
"C3b (Homo sapiens), P01024",glycan array binding signal (z-score),[4],1.01
same,glycan array binding signal (z-score),[7],-0.304
same,glycan array binding signal (z-score),[2],-0.286
MpAFP RI GFP (Marinomonas primoryensis),glycan array binding signal (z-score),Neu5Ac(a2-3)GalNAc,2.97
"6RG (Lolium perenne), B9U140",glycan array binding signal (z-score),[1],-0.334
"Neurocan (Homo sapiens), O14594",glycan array binding signal (z-score),[8],-0.87
